Assay results published in PubChem BioAssay (EPA / NIEHS).
Results filed as inconclusive are left out. Active and inactive are the calls of the source. The calls were made as follows: active = hit-call score of the fitted dose curve at least 0.9, where 1 is the maximum; inconclusive = response in the unintended direction; inactive = score below 0.9.

What was measured:
[1] = Tanguay_ZF_120hpf_YSE_legacy: (Legacy) Oregon State University Tanguay Lab 120 Hour Post-fertilization zebrafish Assay for Yolk Sac Edema (AID 2283634);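 as to AC50: actives raise the incidence of yolk sac edema above the DMSO baseline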
How it was run: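 Dechorionated Tropical 5D wild-type zebrafish embryos were exposed statically, one per well, from 6 to 120 hpf at 28C in 0.64% DMSO. Yolk sac edema was scored present/absent by brightfield at 120 hpf, and dead embryos were excluded.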

[2] = Tanguay_ZF_120hpf_AXIS_legacy: (Legacy) Oregon State University Tanguay Lab 120 Hour Post-fertilization zebrafish Assay for Body Axis Malformation (AID 2283635);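 as to AC50: potency for an increased fraction of larvae scored with body axis malformation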
How it was run: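 Dechorionated wild-type Tropical 5D zebrafish embryos, one per well, statically exposed from 6 hpf to 120 hpf at 28C in 0.64% DMSO final. Body axis malformation scored present/absent by brightfield microscopy at 120 hpf; dead embryos excluded.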

[3] = Tanguay_ZF_120hpf_SNOU_legacy: (Legacy) Oregon State University Tanguay Lab 120 Hour Post-fertilization zebrafish Assay for Snout Malformation (AID 2283637)
How it was run: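 Dechorionated zebrafish, individually housed from 6 hpf in covered, sealed wells at 28C with 0.64% DMSO vehicle, were examined at 120 hpf for snout malformation. Responses were binary and analysed positive-direction relative to DMSO.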

[4] = Tanguay_ZF_120hpf_JAW_legacy: (Legacy) Oregon State University Tanguay Lab 120 Hour Post-fertilization zebrafish Assay for Jaw Malformation (AID 2283638);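 as to AC50: active means more embryos with jaw malformation than DMSO controls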
How it was run: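 Dechorionated Tropical 5D wild-type zebrafish embryos, one per well, exposed statically from 6 hpf to 120 hpf at 28C in 0.64% DMSO. Jaw malformation was scored by brightfield microscopy as present or absent. It was not scored in dead embryos.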

[5] = Tanguay_ZF_120hpf_OTIC_legacy: (Legacy) Oregon State University Tanguay Lab 120 Hour Post-fertilization zebrafish Assay for Otic Vesicle Malformation (AID 2283639)
How it was run: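 Statically exposed wild-type 5D zebrafish embryos, kept sealed and dark at 28C through 120 hours post fertilization, were examined by brightfield microscopy for otic vesicle defects. Responses were recorded as present or absent and analysed relative to DMSO.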

[6] = Tanguay_ZF_120hpf_PE_legacy: (Legacy) Oregon State University Tanguay Lab 120 Hour Post-fertilization zebrafish Assay for Pericardial Edema (AID 2283640);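 as to AC50: potency for increased incidence of pericardial edema versus DMSO baseline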
How it was run: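 Tropical 5D wild-type zebrafish embryos were statically exposed until 120 hpf at 28C, with 0.64% DMSO final. Pericardial edema was scored by brightfield as present or absent; endpoints were not scored in dead embryos.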

[7] = Tanguay_ZF_120hpf_BRAI_legacy: (Legacy) Oregon State University Tanguay Lab 120 Hour Post-fertilization zebrafish Assay for Brain Malformation (AID 2283641)
How it was run: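 Tropical 5D wild-type zebrafish embryos exposed statically until 120 hpf at 28C, 0.64% DMSO final, sealed and dark. Brain malformation scored present/absent by brightfield at 120 hpf; dead embryos excluded. Trimethyltin chloride 5uM positive control.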

[8] = Tanguay_ZF_120hpf_SOMI_legacy: (Legacy) Oregon State University Tanguay Lab 120 Hour Post-fertilization zebrafish Assay for Somite Malformation (AID 2283647)
How it was run: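 Dechorionated Tropical 5D wild-type zebrafish embryos, one per well from 6 hpf, statically exposed at 28C to 120 hpf in 0.64% DMSO; somite malformation scored present/absent by brightfield; trimethyltin 5 uM positive control; dead embryos not scored.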

[9] = Tanguay_ZF_120hpf_PFIN_legacy: (Legacy) Oregon State University Tanguay Lab 120 Hour Post-fertilization zebrafish Assay for Pectoral Fin Malformation (AID 2283648);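 also: each larva judged yes or no for fin defect by brightfield with dead larvae skipped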
How it was run: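 Scoring of pectoral fin malformation was binary, made at 120 hpf on larvae exposed statically from 6 hpf after enzymatic chorion removal. Activity was fitted upward relative to DMSO controls at 0.64% (vol/vol).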

For `OCCCBr`, the outcome [1] was “inactive”, the outcome [2] was “inactive” and the outcome [3] was “inactive”. The outcome [4] was “inactive”, the outcome [5] was “inactive” and the outcome [6] was “inactive”. The outcome [7] was “inactive”, the outcome [8] was “inactive” and the outcome [9] was “inactive”.
In the case of `CCOC(=O)[C@]1(c2ccccc2)Oc2ccccc2[C@@H]1N`, the outcome [1] is reported as “inactive”, the outcome [2] is reported as “inactive” and the outcome [3] is reported as “inactive”. For the same compound, the outcome [4] was “inactive”, the outcome [5] was “inactive” and the outcome [6] was “inactive”. The outcome [7] was “inactive” and the outcome [8] was “inactive”.
In the case of `CC(C)(O)c1cnn2c(-c3ccc(F)c(-c4c(F)cccc4C#N)c3)cnc2n1`, the outcome [1] is reported as “inactive”, the outcome [2] is reported as “inactive” and the outcome [3] is reported as “inactive”. The outcome [4] was “inactive”, the outcome [5] was “inactive” and the outcome [6] was “inactive”. The outcome [7] was “inactive”, the outcome [8] was “inactive” and the outcome [9] was “inactive”.
For `CCN(CC)N=O`, the outcome [1] was “inactive”, the outcome [2] was “inactive” and the outcome [3] was “inactive”. The outcome [4] was “inactive”, the outcome [5] was “inactive” and the outcome [6] was “inactive”. The outcome [7] was “inactive”, the outcome [8] was “inactive” and the outcome [9] was “inactive”.
For `[Cl-].[Cl-].[Hg+2]`, the AC50 [1] was 4.25 µM (active), the AC50 [2] was 3.84 µM (active) and the AC50 [3] was 3.82 µM (active). The AC50 [4] was 3.12 µM (active), the AC50 [5] was 3.86 µM (active) and the AC50 [6] was 3.82 µM (active). For the same compound, the AC50 [7] was 1.22 µM (active), the AC50 [8] was 3.87 µM (active) and the AC50 [9] was 3.5 µM (active).
For `Nc1ccc(Cl)cc1N`, the outcome [1] was “inactive”, the outcome [2] was “inactive” and the outcome [3] was “inactive”. For the same compound, the outcome [4] was “inactive”, the outcome [5] was “inactive” and the outcome [6] was “inactive”. For the same compound, the outcome [7] was “inactive”, the outcome [8] was “inactive” and the outcome [9] was “inactive”.
For `CCCCCCCCCCCCCN1CC(C)OC(C)C1` (stereo not drawn), the outcome [1] was “inactive”, the outcome [2] was “inactive” and the outcome [3] was “inactive”. For the same compound, the outcome [4] was “inactive”, the outcome [5] was “inactive” and the outcome [6] was “inactive”. For the same compound, the outcome [7] was “inactive”, the outcome [8] was “inactive” and the outcome [9] was “inactive”.
For `Cc1ccc(N=C=O)cc1N=C=O`, the outcome [1] was “inactive”, the outcome [2] was “inactive” and the outcome [3] was “inactive”. The outcome [4] was “inactive”, the outcome [5] was “inactive” and the outcome [6] was “inactive”. The outcome [7] was “inactive”, the outcome [8] was “inactive” and the outcome [9] was “inactive”.
For `COC(=O)Nc1nc2ccccc2[nH]1`, the AC50 [1] was 47.5 µM (active), the outcome [2] was “inactive” and the outcome [3] was “inactive”. For the same compound, the outcome [4] was “inactive”, the outcome [5] was “inactive” and the outcome [6] was “inactive”. The outcome [7] was “inactive”, the outcome [8] was “inactive” and the outcome [9] was “inactive”.
With `COC(=O)c1ccccc1N` the outcome [1] was “inactive”, the outcome [2] was “inactive” and the outcome [3] was “inactive”. The outcome [4] was “inactive”, the outcome [5] was “inactive” and the outcome [6] was “inactive”. For the same compound, the outcome [7] was “inactive” and the outcome [8] was “inactive”.
